In the library only some 1% were active in any assay of this set; here they are far more common.
NPR1 activator: GC-A (human) enzyme activation. P16066. AID 1671463. activation, % at 10 µM. 370,000 compounds, 0.14% hits. HEK293 GC-A cells, cGMP TR-FRET, EC30 ANP; 0% at EC30 ANP, 100% saturating ANP; in the data active = activation above about 40%
Bfl-1 A1 inh: inhibitors of the anti-apoptotic protein A1, read as caspase activation; MEF A1-2A-BIM cells, Caspase-Glo 3/7 luminescence, 3 h; percent of clofoctol response, vehicle zero; caspase activation, % (no concentration beside the values); 330,000 compounds, 0.066% hits; AID 2462;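 active = over half of replicate activation scores above 10%, or exactly half above 10 with the replicate mean above 10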
Efflux pump mplx: inhibitors of Candida antifungal efflux pumps expressed in yeast. inhibition, % at 10 µM. 330,000 compounds, 0.44% hits. S. cerevisiae Candida pump triplex, Nile Red efflux;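 active = plate passing quality check with inhibition over a set limit, or well fluorescence over plate mean plus 4 SD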;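 also: Nile Red retained in pooled yeast measured as flow cytometry median fluorescence; 0% = buffer negative control and 100% = Enniatin B positive control; higher means more Nile Red kept so more efflux inhibition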
H9c2 TAG inh: inhibitors of triacylglycerol accumulation. inhibition, % at 12.5 µM. H9c2 cells, Nile Red lipid (TAG) fluorescence; cells loaded with 200 µM oleic acid. AID 651582. 230,000 compounds, 0.66% hits;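 active = pattern-corrected inhibition of lipid staining of at least 50% with the nuclear-stain viability signal not falling by more than 50%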;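 also: 0% = DMSO wells and 100% = triacsin C control wells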
GC-B act: GC-B (human) receptor activation. 370,000 compounds, 0.11% hits. P20594. HEK293-GC-B cells, CNP EC30, cGMP TR-FRET; 0% at EC30 CNP, 100% saturating CNP. activation, % at 10 µM. AID 1920062;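 active = activation at 10 µM reaching about 35% in either raw or pattern-adjusted values, limit read from the data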
Target sequence (P20594 whole entry, looked up): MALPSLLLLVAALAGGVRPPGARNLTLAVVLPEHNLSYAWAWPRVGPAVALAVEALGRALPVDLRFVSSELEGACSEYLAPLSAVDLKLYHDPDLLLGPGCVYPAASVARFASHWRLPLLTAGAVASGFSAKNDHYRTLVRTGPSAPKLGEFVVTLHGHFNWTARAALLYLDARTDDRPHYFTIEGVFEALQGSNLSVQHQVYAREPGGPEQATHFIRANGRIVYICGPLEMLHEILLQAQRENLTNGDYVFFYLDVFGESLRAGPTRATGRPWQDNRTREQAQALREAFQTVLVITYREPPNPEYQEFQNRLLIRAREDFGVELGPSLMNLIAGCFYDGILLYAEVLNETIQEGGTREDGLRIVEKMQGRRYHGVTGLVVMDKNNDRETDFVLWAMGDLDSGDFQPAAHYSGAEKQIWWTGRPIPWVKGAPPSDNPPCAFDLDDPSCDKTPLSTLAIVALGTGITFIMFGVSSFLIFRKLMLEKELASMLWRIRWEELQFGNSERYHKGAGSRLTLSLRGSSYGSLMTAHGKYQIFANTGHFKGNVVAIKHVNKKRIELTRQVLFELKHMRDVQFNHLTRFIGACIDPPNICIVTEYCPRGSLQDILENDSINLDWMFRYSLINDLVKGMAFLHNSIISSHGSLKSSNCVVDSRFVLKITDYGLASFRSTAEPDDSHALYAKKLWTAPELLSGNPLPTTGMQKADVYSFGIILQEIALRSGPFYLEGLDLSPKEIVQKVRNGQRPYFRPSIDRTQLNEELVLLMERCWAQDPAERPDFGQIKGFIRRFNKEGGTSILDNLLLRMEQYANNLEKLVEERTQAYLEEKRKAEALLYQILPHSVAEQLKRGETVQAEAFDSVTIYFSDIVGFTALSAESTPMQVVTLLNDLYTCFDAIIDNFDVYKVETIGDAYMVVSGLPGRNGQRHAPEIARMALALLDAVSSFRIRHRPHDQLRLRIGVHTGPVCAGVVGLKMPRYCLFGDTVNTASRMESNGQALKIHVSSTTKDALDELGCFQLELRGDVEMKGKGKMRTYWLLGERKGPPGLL
HSV augment: HSV replication enhancement; HSV replication augmentation in cells, fold increase; maximum fold increase; 220,000 compounds, 0.005% hits; in the data active = maximum fold increase above about 1.5; tested in PC3 cells
H9c2 TAG conf: confirmation of triacylglycerol accumulation inhibitors | shares compounds with H9c2 TAG inh | H9c2 lipid accumulation, Nile Red fluorescence; cells loaded with 200 µM oleic acid | inhibition, % at 12.5 µM | 990 compounds, 71% hits | AID 651629;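 active = mean inhibition across replicates of 40% or more; inactive = mean inhibition below 40%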;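 also: plate controls were DMSO only wells for no effect and Triacsin C treated wells for full effect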
* marks the source's active call; other numbers are inactive results; i = inactive; . = no result given; ! = not active in a repeat.

SMILES	NPR1 activator	Bfl-1 A1 inh	Efflux pump mplx	H9c2 TAG inh	GC-B act	HSV augment	H9c2 TAG conf
Nc1c(C(=O)Nc2ccccc2)c2nc3ccccc3nc2n1-c1ccc(O)cc1	5	0	0	64*	1	i	65*
Cc1c(C(=O)N2CC3(CC(c4cccc(NC(=O)CC(c5ccccc5)c5ccccc5)c4)=NO3)C[C@@H]2C(N)=O)cc([N+](=O)[O-])cc1[N+](=O)[O-] (some centres undefined)	1	-1	0	54*	5	i	43*
CCOc1ccc2nc(NC(=O)CN3CCC(n4nnc5cc(F)ccc54)CC3)sc2c1	-11	0	0	58*	-5	i	43*
COc1ccc(OC)c(Nc2nc(-c3sc(NC(=O)CC(C)C)nc3C)cs2)c1	2	0	0	58*	0	i	65*
CCC1(c2ccccc2)NC(=O)N(CC(=O)N(C)Cc2c(F)cccc2Cl)C1=O (centres undefined)	-1	2	0	.	2	.	.
O=C(NCCN1CCOCC1)/C(=C\c1ccc(Br)cc1)NC(=O)c1cccs1	-11	1	0	10	-14	i	.
Cc1cc(N2CCN(Cc3cn(C)nc3-c3ccccc3F)CC2)cc(C)n1	3	0	0	74*	1	i	84*
CN1C(=O)[C@@H]2[C@H](C1=O)[C@@H]1C(=O)Nc3ccccc3C(=O)N1[C@@H]2c1ccc(Br)cc1	-5	1	0	.	-4	.	.
CCCCN(C)C(=O)C1CCN(S(=O)(=O)c2ccc3[nH]c(=O)oc3c2)CC1	0	.	.	.	-4	.	.
COc1cc(NC(=O)c2cc3cccc(OC)c3o2)cc(C(=O)Nc2cccc(C(F)(F)F)c2)c1	4	1	0	55*	3	i	69*
Nc1ccccc1Nc1cccc(C(F)(F)F)c1	0	0	0	68*	-3	i	74*
COc1ccc(Cl)cc1-c1cc(C(=O)NCc2ccc(C(F)(F)F)cc2)[nH]n1	17	.	.	-26	7	.	.
CCN1CCN(Cc2ccc(NC(=O)c3cc(NC(=O)c4ccc5n[nH]nc5c4)cc(OC)c3)cc2C(F)(F)F)CC1	1	0	0	4	3	i	.
CN(C)c1ccc(CN2CCC(C(=O)NC(c3ccc(F)cc3)c3ccc4ccccc4n3)CC2)cc1 (centres undefined)	-14	.	.	56*	-11	.	38
NS(=O)(=O)c1ccc(N=Nc2ccc(O)c3ncccc23)cc1	-2	0	0	.	-5	.	.
O=c1cc(-c2ccccc2)[nH]c2ccccc12	1	1	0	66*	-1	i	49*
COc1cccc(N2CCN(C(=O)CCn3nnc4ccccc43)CC2)c1	-3	.	.	.	-9	.	.
CC(C)(C)NC(=O)C(c1ccc(-c2ccccc2)cc1)N(C[C@H]1CC[C@@H]([C@@H]2CC[C@H](CO)O2)O1)C(=O)c1ccc2ccccc2c1 (some centres undefined)	0	.	0	65*	2	.	82*
CCOc1ccc(CN(C)C(=O)CCl)cc1	-3	0	0	58*	3	i	80*
O=C(NCc1ccco1)C1CCCN(S(=O)(=O)c2ccccc2[N+](=O)[O-])C1 (centres undefined)	3	.	.	.	-4	.	.
C=CC[C@@H](CC(=O)N(CCO)Cc1ccccc1)C(=O)N[C@H](COC(=O)[C@@H](CC=C)Cc1ccc(F)cc1)Cc1ccccc1	-4	0	0	59*	-8	.	68*
CCN1CCN(Cc2ccc(NC(=O)c3cc(NC(=O)c4cc5cccc(OC)c5o4)cc(OC)c3)cc2C(F)(F)F)CC1	5	0	0	60*!	-1	i	68*
COCCCn1c(SCC(=O)Nc2ccc(NC(=O)c3ccco3)c(OC)c2)nc2ccccc2c1=O	1	0	0	62*	3	i	38
COc1ccc(NS(=O)(=O)c2cccc(C(=O)N/N=C/c3cn(-c4ccccc4)nc3-c3ccc(OC)cc3)c2)cc1	-1	0	0	44	0	i	.
C=CCN1C(=O)/C(=C2\SC(N3CCOCC3)=NC2=O)c2cc(Br)ccc21	14	-1	0	58*	10	i	50*
SMILES	NPR1 activator	Bfl-1 A1 inh	Efflux pump mplx	H9c2 TAG inh	GC-B act	HSV augment	H9c2 TAG conf
Cc1ccc(C(=O)Nc2cc(C)c(OCC(=O)N3CCOCC3)c(C)c2)cc1	5	-2	0	63*	4	i	42*
Cc1ccc(C(=O)NC2CCCCN(Cc3cccc(F)c3)C2=O)cc1 (centres undefined)	-1	.	.	.	-4	.	.
CCCCSc1nnc(-c2ccc(NC(=O)CCc3ccccc3)cc2)n1C	2	1	0	51*	3	i	34
O=[N+]([O-])c1ccc(Nc2nc(NC3CCCCC3)nc(N3CCCC3)n2)cc1	4	-1	0	61*	0	i	82*
Cc1ccc(CC2(OCCN(C)C)CCC(C(C)(C)C)CC2)cc1 (centres undefined)	-22	.	.	84*	-9	.	63*
O=C(NCC1COc2ccccc2O1)c1ccc(NC(=O)c2cccc(F)c2)cc1 (centres undefined)	3	.	.	.	-6	.	.
CN(C)CCCn1c(=O)n(CCc2ccccc2)c(=O)c2c3c(sc21)CCCCC3	-5	0	0	55*	-3	i	50*
CN1CCN(c2ccc3c(c2)Oc2ccccc2CN(Cc2cn(Cc4ccccc4C(F)(F)F)nn2)S3(=O)=O)CC1	1	.	.	.	0	.	.
O=C(Oc1ccc(/C=N/NC(=O)c2ccccn2)cc1)c1cccc(Br)c1	0	-9	0	2	5	.	.
Cc1ccc(OCc2nnc(SCC(=O)Nc3ccc(OCc4ccccc4)cc3)n2-c2ccc(Cl)cc2)cc1	0	.	.	.	-1	.	.
Cc1nn2c(N3CCCC3)cc(C(C)C)nc2c1-c1ccccc1	-6	0	0	72*	-4	i	59*
CCOc1ccccc1NC(=O)NNC(=O)CCn1nc(C)c([N+](=O)[O-])c1C	0	.	.	.	6	.	.
CCCC/C=C1/[C@@H](CC)N(Cc2ccc(OC)cc2OC)C2=N[C@H](c3ccccc3)CC(=O)N21	-4	.	.	.	-3	.	.
